In ChEMBL document CHEMBL4513216, “Probing the Open Global Health Chemical Diversity Library for Multistage-Active Starting Points for Next-Generation Antimalarials” (ACS Infect Dis, 2020) one finds INHIBITION data, which are given here for 104 molecules.

In all, about 65,000 compounds went through this assay and about 2,100 (3.2%) showed an effect of 50% or more. The median lay at about -52%. Only a selection was taken, and strong results are over-represented in it overall.

The assay relates to Plasmodium falciparum. The assay is described as follows: Screen against P. falciparum Asexual Blood Stage (ABS), at 5uM. The class given is functional, Dd2. To be noted: tested at 5 uM.
On to `Cc1cc(CC(=O)N2CCN(CC(C)C)[C@@H]3CS(=O)(=O)C[C@@H]32)ccc1F`, for which the INHIBITION is recorded as -48.2%.
Consider `Cn1ccc(CN2CCCC23CCNCC3)n1`, for which the INHIBITION is -53.7%.
The same measure for `CCC(CC)CN1CCC2(CCCN(c3ncccn3)C2)C1` (centres undefined): 62.6%; for `O=C(c1ccco1)N1CC2(CCNCC2)c2cc(Cl)ccc21`: 76.1%; for `Cc1cn2c(n1)C(CNCC1=Cc3cc(Cl)ccc3OC1)CCC2` (centres undefined): 88.2%.
As for `Cc1cc(CN2C[C@@H]3COC[C@]3(CNS(C)(=O)=O)C2)no1`, the INHIBITION is reported as -20.4%.
For `Cc1ccc(CNC(C)c2cc(F)ccc2N2CCN(C)CC2)o1` (centres undefined), the INHIBITION is 83.7%.
Turning to `CN1CCC(C2CCN(Cc3cccc(-n4cccn4)c3)CC2)C1` (centres undefined), the INHIBITION was 85.7%.
For the molecule `CN1CCN(c2ccc(NC(=O)c3cccs3)c(C(F)(F)F)c2)CC1`, the INHIBITION is 73.6%.
On to `CCc1[nH]c(C2(N)CCCCC2)nc(=O)c1C`, for which the INHIBITION is on record as -30.6%.
Consider `c1ccc(O[C@@H]2CC[C@H]3[C@H]2OCCN3Cc2ccsc2)nc1`, for which the INHIBITION is -77.6%.
With `CC(C)N1[C@H](Cn2cncn2)C[C@@H]2CNCC[C@@H]21`, the INHIBITION was -34.9%.
On to `CSC(C)CCN1CCC(n2cc(C3CCCCC3)nn2)CC1` (centres undefined), for which the INHIBITION is reported as 78.4%.
For the molecule `N#Cc1cccc(CN2C[C@@H]3CN(c4ncccn4)C[C@@H]3C2)c1`, the INHIBITION is on record as 19%.
With `Cc1ccc(C(C)NCc2cn(CCC(N)=O)c3ccccc23)cc1C` (centres undefined), the INHIBITION came out at 82.8%.
In the case of `c1ccc2nc(CN3CCCC3c3noc(C4CC4)n3)ccc2c1` (centres undefined), the INHIBITION turned out to be 72.7%.
For the molecule `CCNc1ccnc(N2Cc3cnc(CC(C)C)nc3C2)n1`, the INHIBITION was determined as 74.6%.
Consider `Cc1cc(F)ccc1N1CCC(N2C[C@@H](CN(C)C)[C@@H](CO)C2)CC1`, for which the INHIBITION came to 92.6%.
Consider `Fc1cnc(N2CCO[C@H]3CN(CC4CCOC4)C[C@H]32)nc1` (some centres undefined), for which the INHIBITION was -57.2%.
The same measure for `CC(C)(C)n1cc(C(=O)NCCCn2ccnc2)c2cccnc21`: -3.93%; for `Cc1nc(C)c(CC(=O)N2C[C@H]3CC[C@@H](C2)N(CC2CC2)C3)s1`: -79.3%; for `c1cnc(N2CCO[C@@H]3CN(Cc4ccoc4)C[C@@H]3C2)nc1`: -30.5%.
On to `Clc1cncc(N2CCN(Cc3ccon3)CC2)n1`, for which the INHIBITION is recorded as -51.3%.
On to `O=C(Cc1cnccn1)N1C[C@@H]2CC[C@H]1CN(Cc1cscn1)C2`, for which the INHIBITION is given as -120%.
As for `COCCCN1CCCN(C(C)C(=O)Nc2cccc(I)c2)CC1` (centres undefined), the figure is 90%.
As to `CCN(CC)C(=O)c1ccc(NC(=O)CNc2ccc(F)cc2Cl)cc1`, the INHIBITION is reported as -91.8%.
As for `CN1CCN(Cc2ccccc2Oc2nccc3occc23)CC1`, the figure is 77.4%.
As for `O=S(=O)(NC[C@H]1C[C@@H]2CCN1C[C@@H]2CN1CCCC1)c1ccc(Cl)cc1`, the INHIBITION is 89.4%.
Take `CCn1ccnc1CN1CCCN(C(=O)Cc2csc(C)n2)CC1`: the INHIBITION came to -15.3%.
As for `CC(C)c1nc(N2CCN3CCCC3C2)c2cnn(C)c2n1` (centres undefined), the figure is 12.9%; as for `CN1CCC2(Cc3ccccc3NC2=O)C1` (centres undefined), 8.23%.
Turning to `CC(C)N1CCCCC1c1cncc(Cl)n1` (centres undefined), the INHIBITION is -50.5%.
`c1ccc(CN2CCN3C[C@H](Oc4cccnc4)C[C@H]3C2)nc1`: the INHIBITION is listed as -10.5%.
For the molecule `CCS(=O)(=O)NC[C@]12COC[C@H]1CN(Cc1cccnc1)C2`, the INHIBITION was -97.3%.
The same measure for `OCCN1CCC(F)(F)C2(CCN(c3cccnc3)C2)C1` (centres undefined): -46.2%; for `COc1ccc(CN2C[C@H]3C[C@H](CN(C)C)O[C@H]3C2)cc1`: 79.6%; for `CC(C)(C)CC(=O)N1C[C@H]2CCN[C@H]2C1`: -36.7%.
As for `CC(C)(C)c1nccc(C2(c3ccccc3Cl)CCNCC2)n1`, the INHIBITION is 76.1%.
Turning to `O=C1NC2(CCCCC2)c2nnnn2-c2ccc(Br)cc21`, the INHIBITION was -67.2%.
For `CN[C@@H](C)C(=O)N(Cc1cccc(C)c1)Cc1ccccc1OC`, the INHIBITION amounted to 83.6%.
For the molecule `Fc1cnc(N2CCO[C@H]3CN(CC4CCC4)C[C@H]32)nc1`, the INHIBITION was -80%.
As for `O=C1[C@H]2CN(Cc3ccncc3)C[C@H]2CN1c1cncnc1`, the figure is -49.7%; as for `CN1CCC(O)(CNCc2ccc(F)c(C(F)(F)F)c2)CC1`, 83.3%; as for `COc1cccc(C2SCC(=O)Nc3ccsc32)c1` (centres undefined), -108%.
In the case of `CC(C)OCCN(C)CC(c1cccs1)N1CCOCC1` (centres undefined), the INHIBITION is 79.9%.
Regarding `COc1ccc(Cl)cc1CN(C)C(=O)CN1C(=O)CCC1C` (centres undefined), the INHIBITION was -38.8%.
Take `O=C(NCc1ccccc1)N1C[C@H]2CCN[C@H]2C1`: the INHIBITION was -86.8%.
For the molecule `CC(C)n1ccc2c(C(=O)NC3CN4CCC3CC4)cccc21` (centres undefined), the INHIBITION is on record as -67.1%.
As to `c1ccc(O[C@H]2CC[C@H]3[C@H]2OCCN3Cc2nccs2)nc1`, the INHIBITION is -64.9%.
The same measure for `Cc1cc(CN2C[C@@H]3COC[C@@H](C(=O)N4CCCCO4)[C@@H]3C2)no1`: -31.1%.
As to `Cc1cccc(CN2C(=O)C[C@@H]3[C@@H]2CCN3Cc2ccsc2)n1`, the INHIBITION is -13%.
As for `CCN(C(C)c1cccc(O)c1)S(=O)(=O)c1cccnc1` (centres undefined), the figure is 76.6%; as for `Cc1ccc2c(n1)N(CC(C)C)CCN(S(C)(=O)=O)C2`, -82.4%.
For `NC(=O)c1ccc(N2CCCCC2)c(NC(=O)c2ccc(Br)cc2)c1`, the INHIBITION stood at 71.3%.
Consider `N#Cc1ccc(C(=O)NS(=O)(=O)c2ccc(C#N)c(Cl)c2)cc1`, for which the INHIBITION amounted to -1%.
For `O=C(CC1CC1)N1C[C@H]2CCN[C@H]2C1`, the INHIBITION is reported as -62.6%.
`CN(Cc1ccco1)C[C@H]1OC[C@@H]2CCN(Cc3ccccn3)C[C@@H]21`: the INHIBITION came out at 71.1%.
In the case of `Cc1ccc(CNC2CC3(CCN(CCO)CC3)c3ccccc32)s1` (centres undefined), the INHIBITION was 85.4%.
`Cc1csc(C2CCCCN2C(=O)c2cc(C(C)C)[nH]n2)n1` (centres undefined): the INHIBITION amounted to 76.4%.
As for `CCOc1ccc2ccccc2c1CNCC1CCNCC1`, the figure is 91.6%.
As for `NCC1Cc2cc(Oc3cc(F)c(CN4CCCC4)c(F)c3)ccc2O1` (centres undefined), the INHIBITION worked out at 77.8%.
On to `COc1ccc(CC(C)Nc2cccc(F)c2)cc1` (centres undefined), for which the INHIBITION was -65.5%.
In the case of `CCN1CCN(Cc2csc(C(C)C)n2)CC1`, the INHIBITION is -17.1%.
With `CNc1nc(C(=O)N2C[C@@H]3CCN(C)[C@@H]3C2)cs1`, the INHIBITION is -94.9%.
As for `COCC(=O)N1C[C@@H]2OCCN(Cc3c(C)noc3C)[C@@H]2C1`, the INHIBITION is recorded as -93.2%.
Take `CS(=O)(=O)CCCNC1(c2cccc(Cl)c2)CCCC1`: the INHIBITION is given as 76%.
Take `O=c1[nH]ccn1CCCN1CC=C(c2cnn(-c3ccccc3)c2)CC1`: the INHIBITION is listed as -235%.
Regarding `Cc1cnccc1N1CCN(C[C@]2(O)CCCN3CCCC[C@@H]32)CC1`, the INHIBITION was found to be 75%.
Regarding `Cc1nc(C)c(CC(=O)N2CCCN(CC3CC3)C(C(C)C)C2)c(=O)[nH]1` (centres undefined), the INHIBITION stood at -23.8%.
With `c1cncc(O[C@@H]2CC[C@H]3[C@H]2OCCN3C2CCCC2)c1`, the INHIBITION is -118%.
`CCCc1nnc2sc(C3CCN(CC)CC3)nn12`: the INHIBITION is given as -55.6%.
Take `COc1cccc(Cn2cc(C3=CCN(CC(=O)N(C)C)CC3)cn2)c1`: the INHIBITION was determined as -27.6%.
The same measure for `Cc1ccc(CN2C[C@@H]3[C@@H](C2)OCC(=O)N3Cc2ccncc2)s1`: 3.28%.
Turning to `c1coc(CNc2ncc3c(n2)C2(CCNC2)COC3)c1` (centres undefined), the INHIBITION is listed as -66%.
Turning to `c1cncc(NCCNC2CCCNC2)c1` (centres undefined), the INHIBITION is given as -1.26%.
Turning to `Cn1ccc(CN2CCOCC23CCNCC3)n1`, the INHIBITION is -75.7%.
As for `Nc1cnc(-c2cccc3c2CCNC3)cn1`, the INHIBITION is reported as -39.4%.
`O=C1NCc2ccccc2CC12CCN(Cc1ccncc1Cl)C2` (centres undefined): the INHIBITION was -32%.
For the molecule `CC(Cn1cncn1)NCCN1CCc2ccccc21` (centres undefined), the INHIBITION is on record as -71.4%.
In the case of `O[C@@]1(CNCCCOc2cccnc2)CCCN2CCCC[C@@H]21`, the INHIBITION is listed as -36.8%.
In the case of `O=C(CC1CC1)N[C@@H]1CN(Cc2ccncc2)C[C@@H]2CCCO[C@@H]21`, the INHIBITION was -86.8%.
For the molecule `O=C(Cc1cccs1)N1C[C@@H]2OCCN(CC3CCCO3)[C@@H]2C1` (some centres undefined), the INHIBITION is reported as -87.1%.
For `CN(CCO)C[C@@H]1CN(C2CCN(c3ccccc3Cl)CC2)C[C@@H]1CO`, the INHIBITION is listed as 79.5%.
As to `Cn1cc(CN2CCCC(CCc3c(F)cccc3F)C2)cn1` (centres undefined), the INHIBITION came to 79.3%.
For the molecule `Cc1cccc(CN2CC[C@@H]3[C@@H]2CCN3C(=O)Cc2ccsc2)n1`, the INHIBITION is on record as -115%.
Turning to `O=C1CO[C@@H]2CN(Cc3ccsc3)C[C@H]2N1Cc1ccncc1`, the INHIBITION is -56.6%.
With `Cc1ccc2c(c1)C(NC(C)C)CC21CCNCC1` (centres undefined), the INHIBITION was -41.2%.
Consider `CC(Cn1cccn1)NCc1nc(-c2ccco2)no1` (centres undefined), for which the INHIBITION is on record as -82%.
As for `Cn1cnc(S(=O)(=O)N2CC3(CCN(Cc4ccncc4)C3)C2)c1`, the INHIBITION worked out at -29.2%.
Take `Fc1ccccc1-c1cccc(C2CCCN(C3CCOCC3)C2)n1` (centres undefined): the INHIBITION is recorded as 82.3%.
For `COC(=O)c1ccc(C2SCC(=O)Nc3c2cnn3C2CCCC2)cc1` (centres undefined), the INHIBITION is on record as -86.9%.
Consider `Cc1cc(C(C)NCCN2CCC(N(C)C)CC2)c(C)s1` (centres undefined), for which the INHIBITION came out at 81.6%.
As for `Cc1noc(C)c1CN1CCCC2(C1)CN(c1nccs1)CCO2` (centres undefined), the INHIBITION is 18.6%.
For the molecule `CC(C)C(NC(=O)c1ccco1)C(=O)N1CCC2(CC1)OCCO2` (centres undefined), the INHIBITION is recorded as -80.1%.
In the case of `COc1ccc(C)cc1CN1CCC(c2cc3ncccc3cn2)CC1`, the INHIBITION turned out to be 78.2%.
On to `CS(=O)(=O)N1CCOCC2(CN(Cc3ccccn3)CCO2)C1` (centres undefined), for which the INHIBITION is -46.3%.
Take `CC(C)Oc1ccc(C(O)CNCc2ccccc2C(F)(F)F)cc1` (centres undefined): the INHIBITION is 83.2%.
Regarding `CC(C)(C)n1cc(C2=CCN(CCNC(=O)c3ccccc3)CC2)cn1`, the INHIBITION is given as 19.4%.
As for `Cc1ccc2nc(CN(C)Cc3n[nH]c4c3CCCCC4)[nH]c2c1C`, the figure is 85.8%; as for `Fc1cnc(N2C[C@H]3CN(Cc4cccc(F)c4)C[C@H]3C2)nc1`, 21.5%; as for `Cn1cc(N2CCC3(CCN(Cc4cccnc4)C3)C2=O)cn1` (centres undefined), -35.8%.
For `COCC(=O)NC[C@H]1C[C@@H]2CCN1C[C@@H]2CN1CCc2ccccc21`, the INHIBITION was found to be 27.2%.
The same measure for `Cc1cccc(OCC2CCCN(C(=O)CN(C)C3CCNCC3)C2)c1` (centres undefined): 73.8%.
As for `Cc1ccccc1CC(C)NCc1c(C)nn(C)c1N1CCOCC1` (centres undefined), the figure is 65.8%.
